PubChem BioAssay AID588675 (Johns Hopkins Ion Channel Center, 2011)
The campaign covered roughly 310,000 compounds. About 1,900 (0.61%) were called active.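 Rule for the calls: active = plate-corrected calcium response at least 3 library SD above typical, normal starting fluorescence, not activating the receptor alone; inactive = the rest.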 The list comes from a sample in which actives are over-represented; it also holds similar structures and randomly drawn compounds.

molecular target: Mas-related G-protein coupled receptor member X1 (Homo sapiens) (UniProt Q96LB2); test: positive allosteric modulators of MrgX1, primary screen, HEK293 cells, Fluo-4 calcium flux (AID 588675); details: MrgX1-HEK293, Fluo-4 calcium flux, FDSS, at 10 µM; hits give high values;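 note: compound read alongside a low EC10 to EC30 dose of BAM8-22 agonist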;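 for B-score: peak minus trough fluorescence over baseline measured at the second addition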
Sequence (Q96LB2 whole entry, looked up): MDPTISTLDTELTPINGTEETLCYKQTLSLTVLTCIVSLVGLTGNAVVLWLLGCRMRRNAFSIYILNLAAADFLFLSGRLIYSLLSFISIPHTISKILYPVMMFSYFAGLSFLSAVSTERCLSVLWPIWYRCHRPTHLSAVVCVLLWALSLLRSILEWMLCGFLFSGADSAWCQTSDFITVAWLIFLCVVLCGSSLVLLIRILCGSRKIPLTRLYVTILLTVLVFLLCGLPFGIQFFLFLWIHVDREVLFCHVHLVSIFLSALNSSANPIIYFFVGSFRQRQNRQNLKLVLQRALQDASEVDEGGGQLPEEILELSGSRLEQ

B-score, inactive:
COc1ccccc1CCNS(=O)(=O)c1cn(C)nc1C
O=C(C[C@H]1C(=O)N(c2ccc(F)c(F)c2)C[C@@H]1Cc1ccccc1)Nc1ccccc1
NC(=O)[C@H]1CC2(CC(c3cccc(NC(=O)[C@H]4CCC(=O)N4)c3)=NO2)CN1C(=O)c1ccccc1C(=O)c1ccccc1 (some centres undefined)
CC(C)c1ccc(Nc2nnc(SCC(=O)c3nnc(-c4ccccc4)o3)s2)cc1
CC1=C(C(N)=O)C(c2ccc(Br)cc2)n2ncnc2N1 (centres undefined)
Cc1c(C(=O)NCC2CCCO2)sc2nc(-c3ccccc3)cn12 (centres undefined)
CN1C(C)(C)CC(NC(=O)CCC(=O)NC2CC(C)(C)N(C)C(C)(C)C2)CC1(C)C
CC1CCC(CN2CCN=C2N(C)C)CC1 (centres undefined)
CNC(=O)c1sc(Nc2ccc(OCc3ccccc3)cc2)nc1C
Cc1oc2cc3oc(=O)ccc3cc2c1C
COC(=O)c1ccc(/C=N/NC(=O)C(=O)N2CCCCCC2)cc1
COC1(C2=NCCN2)COc2ccccc2O1 (centres undefined)
COc1ccc(S(=O)(=O)N2CCCC(C(=O)NCCCn3ccnc3)C2)cc1OC (centres undefined)
CCOc1ccc2nc(N(CCCN(C)C)C(=O)c3ccc(C(=O)c4ccccc4)cc3)sc2c1
CC(Oc1ccc2ccccc2c1)C(=O)NNC(=S)NC(=O)c1ccco1 (centres undefined)
Cc1cccc(C(=O)OCC(=O)Nc2ccc(F)cc2)c1
Cc1ccc2c(=O)oc(N(C)C)nc2c1
COc1cccc(NS(=O)(=O)c2ccc(-c3coc(C)n3)cc2)c1
O=C(c1ccccc1)C(Cn1cncn1)C(Sc1ccccc1)c1ccccc1 (centres undefined)
COc1ccc(OC)c(C(=O)c2ccc(Cl)cc2)c1
CCCCCCCCCCCC(=O)O
CC(=O)N1N=C(c2ccccc2)OC1c1cccnc1 (centres undefined)
O=C(NCC(=O)N1CCC2(CC1)NCCc1[nH]cnc12)c1ccc(Br)cc1
O=C(c1cccc([N+](=O)[O-])c1)N1CCN(C(=O)c2ccco2)CC1
COC(=O)c1c(NC(=O)CSc2nncs2)sc2c1CCCCC2
O=C(O)CCn1cc(/C=C/C(=O)c2ccc(Cl)cc2)c(-c2cccc(Br)c2)n1
COCCCNC(=O)CN1CCN(Cc2ccccc2Cl)C1=O
Cc1ccc(N2CC(C(=O)Nc3cc(Cl)ccc3-n3cncn3)CC2=O)cc1 (centres undefined)
Cc1ccc(NC(=O)Nc2ccc3oc(C)nc3c2)cc1
O=C(CNC(=O)c1ccc(F)cc1)c1ccccc1
O=[N+]([O-])C(=c1ccc2c(c1)N1C3=C(CCCC3)CC3CCCCC31N=2)[N+](=O)[O-] (centres undefined)
COc1cc(S(=O)(=O)N(Cc2cccs2)C2CC2)ccc1-n1cnnn1
Cc1cccc[n+]1CC(=O)c1ccccc1
CCOC(=O)c1ccccc1NC(=S)N1CCC(C(N)=O)CC1
COc1ccc(Cl)cc1NC(=O)CN(C)C(=O)c1cc(-c2cccs2)nn1-c1ccccc1
CCOC(=O)c1ccc(N=C2SC(C(=O)NC)CC(=O)N2CCc2ccccc2)cc1 (centres undefined)
C=C1c2c(Cl)ccc(O)c2C(O)=C2C(=O)[C@]3(O)C(O)=C(C(N)=O)C(=O)[C@@H](N(C)C)[C@@H]3[C@@H](O)C12 (some centres undefined)
Cc1cccc(NC(=O)C(C)SCc2ccccc2)c1 (centres undefined)
COc1ccc(N(CC(=O)N/N=C/c2cccc3c2OCCO3)S(=O)(=O)c2ccc(NC(C)=O)cc2)cc1
COc1cc(C2/C(=C(\O)c3ccc4c(c3)CC(C)O4)C(=O)C(=O)N2Cc2ccco2)ccc1O (centres undefined)
CC(N=Cc1nc(-c2ccccc2)oc1O)c1ccccc1 (centres undefined)
Cc1cc2c(cc1C)[n+](C)cn2CC(O)COCC1CC=CCC1 (centres undefined)

B-score, active:
O=C(N/N=C/C=C/c1ccccc1)C1CC1(c1ccccc1)c1ccccc1 (centres undefined) 14.2
Cc1ccc(N/C(N)=N/c2nc(C(F)(F)F)cc(C(F)(F)F)n2)cc1 38.3
COc1cc(OC)c(-n2c(C)cc(C=O)c2C)cc1Cl 9.68
CCOCc1nnc(NC(=O)CCC2CCCCC2)s1 7.99
O=C1c2ccccc2C2=Nc3ccccc3SC(c3ccccc3F)C12 (centres undefined) 13.4
Oc1c(Br)cc(/C=N/NC(=S)NCC2CCCO2)cc1Br (centres undefined) 6.64
COc1ccc(-c2nc3cc([N+](=O)[O-])ccc3o2)cc1OC 11
O=C(c1ccc(OC2CCN(C(=O)c3cccnc3)CC2)cc1)N1CCCCCC1 6.62
Cc1cc(/C=C2/C(=N)N3C(=NC2=O)SN=C3S(C)(=O)=O)c(C)n1-c1ccccc1 11.8
Cc1nc2ccccc2cc1OCc1ccc(F)cc1 11.8
COc1cc(C(F)(F)F)nc2c(Br)c(C(C)(C)C)nn12 10.1
Fc1cccc(Cl)c1COc1ccc(-c2nnco2)cc1 13.2
